Records with an inconclusive call do not appear. Where a call stands in place of a potency, no number is given. The source made the active and inactive calls. Unless noted, calls follow the shape of the dose curve; as a rule, active = well fitted curve in the direction sought with a large enough effect; inconclusive = small, poorly fitted or top-dose-only effect, or another doubt; inactive = no such curve, though single readings can be large; an effect the other way counts as inactive or inconclusive.

Results on 42 molecules are retold here after PubChem BioAssay (NCATS).

The target in test [1] is Ubiquitin carboxyl-terminal hydrolase 1 (Homo sapiens) (UniProt O94782). Nature of the test: Inhibitors of USP1/UAF1: Pilot qHTS (AID 504865). Also: nearly all actives have a fitted effect of over 35% in size. Also: potency is read from the fitted curve at half-maximal effect. The procedure, abridged:
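USP1/UAF1 complex at 1 nM preincubated 15 min at room temperature with compound, then Ub-Rho substrate added at 150 nM final. Fluorescence (480/540 nm) read kinetically in 50 mM HEPES pH 7.8, 0.5 mM EDTA, 1 mM TCEP, 0.1 mg/ml BSA, 0.01% Tween-20.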

The target in test [2] is Thyrotropin-releasing hormone receptor (Homo sapiens) (UniProt P34981). Nature of the test: qHTS for Small Molecule Agonists and Allosteric Enhancers of Human TRH Receptor: Validation Screen for Agonists (AID 493127;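 active = calcium activation more than 3 SD above the typical response in the agonist read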). Particulars: TRH receptor agonist cell assay; at 2 µM; stronger effect = higher value. The method, boiled down: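 TRHR cells loaded with fluo-8 calcium dye; FDSS kinetic fluorescence (Ex 480/Em 530) read at 1 s/cycle after 23 nL compound addition. Agonist-mode calcium response recorded before the 10 nM TRH (EC20) addition.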

Test [3] in a line: Nrf2 qHTS screen for inhibitors: Validation (AID 493153; active = well fitted inhibition curve with a large enough effect in the main read-out, with a control signal flat, not every such curve was filed as active; also: potency is read from the fitted curve at half-maximal effect). Particulars: Potency: luciferase luminescence; viability change: measured here: cytotoxicity max response. The method, boiled down:
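A549 cells carrying ARE-firefly luciferase reporter, 5000 cells/well in 5% FBS OPTI-MEM, treated with compound over a concentration series for 18-24 h at 37 C. Luciferase luminescence gave Nrf2 activity; CellTiter-Fluor fluorescence gave viability.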

Test [4] is described as follows: qHTS for Inhibitors of Cell Surface uPA Generation: Validation Assay (AID 493164). The procedure, abridged: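 RAW 264.7 cells (4000/well) were plated overnight, then exposed for 18 h at 37 C, 5% CO2 to compounds in a 7-point 1:5 titration (2.45 nM–38.3 uM final). Intracellular ATP was read by ATP-Lite luminescence.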
For test [5], the target named is Galactokinase (Homo sapiens) (UniProt P51570). Kind of test: qHTS Validation Assay for Inhibitors of Human Galactokinase (GALK) (AID 493189). The method, boiled down: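 GALK (5 nM) with 35 uM ATP and 100 uM galactose in HEPES pH 8.0 with MgCl2, NaCl, DTT and BSA. Reaction ran 1 h at room temperature. Residual ATP read by Kinase-Glo Plus luminescence.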
Test [6] can be described thus: Validation screen for small molecules that induce DNA re-replication in SW480 colon adenocarcinoma cells (AID 504364). The procedure, abridged:
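SW480 cells (250/well) exposed 48 h at 37 C, 5% CO2, then Hoechst-stained 40 min. Nuclear DNA content imaged by fluorescence scanning (405 nm excitation, 500-530 nm emission); re-replication scored as increased nuclei with elevated intensity.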

Test [7] addresses Peptidyl-prolyl cis-trans isomerase NIMA-interacting 1 (Homo sapiens) (UniProt Q13526). Nature of the test: qHTS Validation Assay to Find Inhibitors of Pin1 (AID 504536; active = well fitted inhibition curve with a large enough effect in the polarisation, with a control signal flat, not every such curve was filed as active; the % refers to the polarisation). The procedure, abridged: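 Fluorescence polarization competition: compounds (titration) displace HiFluor-488-labeled Pin1-1b peptide from Pin1 (0.3 uM final) in pH 7.5 HEPES buffer with DTT, 10 min at room temperature; %Activity normalized to no-enzyme wells, curves fitted.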

The target in test [8] is Phosphoglycerate kinase, glycosomal (Trypanosoma brucei brucei) (UniProt P07378). Kind of test: qHTS Validation Assay to Find Inhibitors of Phosphoglycerate Kinase (AID 504547). The procedure, abridged:
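Inhibition of the enzyme is judged by a Kinase-Glo Plus luminescent signal following a one-hour incubation at room temperature. Because 1,3-BPG is unstable, it is made in situ by GAPDH at 100nM final; no-PGK wells define the baseline.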

Test [9] has as its target phosphoglycerate mutase (Leishmania major) (UniProt Q4Q090). Kind of test: qHTS Validation Assay to Find Inhibitors of Phosphoglycerate Mutase (AID 504548).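 Also: end-point luminescence from Kinase-GloPlus after the PGAM reaction; series mostly up to about 58 µM.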 The procedure, abridged: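 L. major PGAM (1.25nM final) was added to substrate buffer and pinned compound, incubated 45 minutes at room temperature, then Kinase-GloPlus added; luminescence read after 10 minutes. Buffer: 100 mM TEA pH 7.6, 5 mM MgCl2, 0.01% Tween-20.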

Test [10] can be described thus: qHTS for Inhibitors of ATXN expression: Validation of Cytotoxic Assay (AID 588349). The method, boiled down: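 HEK293 cells treated with titrated compound for 72 hr at 37 degrees C; viability read as intracellular ATP by CellTiter Glo luminescence.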
The nature of test [11]: qHTS for Inhibitors of ATXN expression: Validation (AID 588378). Also: series mostly up to about 57 µM; nearly all actives have a fitted effect of over 75% in size. The method, boiled down:
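HEK293 cells carrying ATXN2-firefly luciferase reporter, treated with compound 24 h at 37 °C. Viability read first by CellTiter-Fluor (405/525 nm), then reporter expression by Bright-Glo luminescence; controls were a known ATXN2 expression inhibitor and a luciferase inhibitor.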

Chain of Ubiquitin carboxyl-terminal hydrolase 1 (Homo sapiens) (O94782 whole entry, looked up): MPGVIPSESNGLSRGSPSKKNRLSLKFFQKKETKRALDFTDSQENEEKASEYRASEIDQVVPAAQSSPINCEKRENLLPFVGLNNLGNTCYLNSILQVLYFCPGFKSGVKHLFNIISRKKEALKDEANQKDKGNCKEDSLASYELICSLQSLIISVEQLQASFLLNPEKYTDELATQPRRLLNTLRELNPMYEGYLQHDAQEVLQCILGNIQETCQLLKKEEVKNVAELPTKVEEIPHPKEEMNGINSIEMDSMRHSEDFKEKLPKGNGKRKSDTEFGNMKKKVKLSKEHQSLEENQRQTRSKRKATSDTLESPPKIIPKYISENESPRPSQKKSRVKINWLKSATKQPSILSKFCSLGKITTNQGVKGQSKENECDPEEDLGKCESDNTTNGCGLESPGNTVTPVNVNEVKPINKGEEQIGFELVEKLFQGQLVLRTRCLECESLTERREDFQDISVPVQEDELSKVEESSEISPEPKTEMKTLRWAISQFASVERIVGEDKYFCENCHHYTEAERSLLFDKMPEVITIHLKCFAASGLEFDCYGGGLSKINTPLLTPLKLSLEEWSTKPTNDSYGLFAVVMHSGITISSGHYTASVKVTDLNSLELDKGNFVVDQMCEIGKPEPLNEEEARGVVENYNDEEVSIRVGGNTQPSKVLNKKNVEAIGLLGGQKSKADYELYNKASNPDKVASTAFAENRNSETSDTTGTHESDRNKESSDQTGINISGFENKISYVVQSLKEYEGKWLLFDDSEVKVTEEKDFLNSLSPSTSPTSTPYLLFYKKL
Chain of phosphoglycerate mutase (Leishmania major) (Q4Q090 1-553): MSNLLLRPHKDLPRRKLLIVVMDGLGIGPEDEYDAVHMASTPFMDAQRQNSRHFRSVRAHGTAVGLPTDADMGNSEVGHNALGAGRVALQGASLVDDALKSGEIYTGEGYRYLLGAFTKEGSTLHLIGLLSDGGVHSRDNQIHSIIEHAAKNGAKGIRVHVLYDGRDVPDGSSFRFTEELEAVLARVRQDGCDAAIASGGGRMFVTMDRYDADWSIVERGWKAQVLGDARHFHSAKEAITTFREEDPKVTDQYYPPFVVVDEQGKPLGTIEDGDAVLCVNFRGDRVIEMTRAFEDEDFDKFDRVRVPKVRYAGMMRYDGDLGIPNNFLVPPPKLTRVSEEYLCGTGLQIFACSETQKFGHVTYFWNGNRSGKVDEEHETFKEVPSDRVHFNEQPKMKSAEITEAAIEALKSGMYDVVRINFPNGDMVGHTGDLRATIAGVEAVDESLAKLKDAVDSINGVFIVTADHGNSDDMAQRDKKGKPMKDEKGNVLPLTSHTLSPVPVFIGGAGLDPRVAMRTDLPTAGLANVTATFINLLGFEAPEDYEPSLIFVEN
Chain of Galactokinase (Homo sapiens) (P51570 whole entry, looked up): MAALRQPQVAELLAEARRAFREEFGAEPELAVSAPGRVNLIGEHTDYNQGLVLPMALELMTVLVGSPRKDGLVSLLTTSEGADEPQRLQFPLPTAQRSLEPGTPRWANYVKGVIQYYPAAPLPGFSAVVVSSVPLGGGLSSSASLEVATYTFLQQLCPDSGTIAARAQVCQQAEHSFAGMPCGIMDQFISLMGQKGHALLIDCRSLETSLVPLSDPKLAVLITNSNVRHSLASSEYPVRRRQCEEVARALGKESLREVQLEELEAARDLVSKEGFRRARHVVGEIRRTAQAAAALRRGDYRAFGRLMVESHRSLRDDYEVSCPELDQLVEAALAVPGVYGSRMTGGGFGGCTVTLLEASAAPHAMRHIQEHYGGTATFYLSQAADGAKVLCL
Chain of Peptidyl-prolyl cis-trans isomerase NIMA-interacting 1 (Homo sapiens) (Q13526 whole entry, looked up): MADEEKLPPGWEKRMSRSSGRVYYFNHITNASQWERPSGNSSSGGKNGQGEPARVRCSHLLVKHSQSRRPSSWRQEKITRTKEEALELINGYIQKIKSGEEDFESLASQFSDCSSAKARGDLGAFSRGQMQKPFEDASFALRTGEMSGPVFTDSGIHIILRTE
Chain of Thyrotropin-releasing hormone receptor (Homo sapiens) (P34981 whole entry, looked up): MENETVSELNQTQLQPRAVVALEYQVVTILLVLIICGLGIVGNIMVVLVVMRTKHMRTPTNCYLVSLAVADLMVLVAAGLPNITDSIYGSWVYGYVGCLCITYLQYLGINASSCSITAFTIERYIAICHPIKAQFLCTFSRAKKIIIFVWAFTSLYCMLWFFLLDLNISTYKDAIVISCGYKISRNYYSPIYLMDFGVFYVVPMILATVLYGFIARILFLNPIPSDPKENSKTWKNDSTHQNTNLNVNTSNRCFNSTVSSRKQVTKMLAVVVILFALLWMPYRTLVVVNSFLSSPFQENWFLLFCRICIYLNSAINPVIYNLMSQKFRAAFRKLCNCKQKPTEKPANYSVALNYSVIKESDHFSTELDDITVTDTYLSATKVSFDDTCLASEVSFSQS
Chain of Phosphoglycerate kinase, glycosomal (Trypanosoma brucei brucei) (P07378 whole entry, looked up): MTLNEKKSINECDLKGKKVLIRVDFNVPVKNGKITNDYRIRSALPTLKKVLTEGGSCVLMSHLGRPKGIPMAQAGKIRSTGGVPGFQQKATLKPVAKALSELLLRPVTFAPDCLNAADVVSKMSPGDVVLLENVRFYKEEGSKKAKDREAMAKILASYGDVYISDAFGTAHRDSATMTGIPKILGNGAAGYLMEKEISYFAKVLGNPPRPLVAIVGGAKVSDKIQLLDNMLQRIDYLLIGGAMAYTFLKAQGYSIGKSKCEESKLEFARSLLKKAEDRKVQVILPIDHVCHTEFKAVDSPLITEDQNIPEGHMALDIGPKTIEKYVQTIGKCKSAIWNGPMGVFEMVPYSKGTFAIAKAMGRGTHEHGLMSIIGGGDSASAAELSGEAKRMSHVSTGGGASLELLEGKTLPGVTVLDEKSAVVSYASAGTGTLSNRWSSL

Regarding `CCc1ccc(C(=O)C(C)CN2CCCCC2)cc1` (stereo not drawn), the Potency result in test [1] is “inactive”.

Turning to `NC(N)=NCc1cccc(I)c1`, the activation in test [2] was -0.0625% (inactive). Further, in test [3], the Potency is 20.6 µM (active). Further, the viability change in test [3] came out at 2.28%. In addition, the outcome in test [4], in test [5], in [6], in test [7], in test [8] and in test [9] was inactive. The molecule was called inactive in [10] and in test [11]. For the same molecule, the Potency entry in test [1] was “inactive”.

Take `CCC1Nc2cc(Cl)c(S(N)(=O)=O)cc2S(=O)(=O)N1` (stereo not drawn): the Potency entry in test [1] is “inactive”.

As to `Cc1cc(CC(=O)O)c(C)n1-c1ccc(Cl)cc1`, the Potency entry in [1] is “inactive”.

Turning to `COc1ccc(CCN(C)CCCN2CCc3cc(OC)c(OC)cc3CC2=O)cc1OC`, the Potency result in test [1] is “inactive”.

Regarding `C[N+]1(CC2COC(c3ccccc3)(C3CCCCC3)O2)CCCCC1` (stereo not drawn), in test [1], the Potency entry was “inactive”.

For `CC(=O)NC(=O)c1ccccc1O`, the Potency entry in test [1] is “inactive”.

Take `CCc1oc2ccccc2c1C(=O)c1cc(Br)c(O)c(Br)c1`: the Potency in test [1] is 31.6 µM (active).

On to `OC1C(O)C(O)C(O)C(O)C1O` (stereo not drawn), for which the Potency entry in [1] was “inactive”.

For the molecule `OC(C#CCN1CCCC1)(c1ccccc1)c1ccccc1`, in test [1], the Potency entry was “inactive”.

As to `O=C(Nc1ccc([N+](=O)[O-])cc1)Nc1ccc([N+](=O)[O-])cc1`, in [1], the Potency entry is “inactive”.

As to `Cc1nc(-c2ccc(Cl)cc2)oc1COC(C)(C)C(=O)O`, in test [1], the Potency result is “inactive”.

As for `COc1cc(N)c(Cl)cc1C(=O)NC1CCN(Cc2ccccc2)CC1`, the Potency entry in test [1] was “inactive”.

On to `CCCCN=C(N)N=C(N)N`, for which, in test [1], the Potency result was “inactive”.

Consider `COc1cc(O)c(C(=O)c2ccccc2)cc1S(=O)(=O)O`, for which, in [1], the Potency result is “inactive”.

On to `CC(C)[N+](C)(C)CC(O)COc1cccc2ccccc12` (stereo not drawn), for which, in [1], the Potency result is “inactive”.

Turning to `O=C(O)P(=O)(O)O`, in test [1], the Potency entry was “inactive”.

For `Nc1ccc(C(=O)NCC(=O)O)cc1`, the Potency result in test [1] was “inactive”.

Regarding `Cc1ccc(-c2ncc(Cl)cc2-c2ccc(S(C)(=O)=O)cc2)cn1`, in [1], the Potency result was “inactive”.

As for `CCOCCn1c(N2CCCN(C)CC2)nc2ccccc21`, the Potency entry in test [1] was “inactive”.

Turning to `CCOC(=O)Nc1ccc2c(c1)N(C(=O)CCN1CCOCC1)c1ccccc1S2`, the Potency result in [1] is “inactive”.

Consider `COc1ccc2c(c1)c1c3n2CCN(C)C3=NCC1`, for which the Potency entry in test [1] is “inactive”.

With `NC(=S)N/N=C/c1cccnc1`, the Potency result in test [1] was “inactive”.

On to `O=C(O)C(Cc1cc(I)c(O)c(I)c1)c1ccccc1` (stereo not drawn), for which the Potency result in test [1] is “inactive”.

For `Cc1ccc2c(Br)cc(Br)c(O)c2n1`, in [1], the Potency result was “inactive”.

Regarding `COc1ccccc1N1CCN(CCCCNC(=O)c2ccc(-c3ccc(C(C)=O)cc3)cc2)CC1`, the Potency result in test [1] was “inactive”.

Consider `CC(=O)N[C@@H](CCC(=O)O)C(=O)O`, for which the Potency result in test [1] was “inactive”.

As to `CN1CCN(CCC(=O)N2c3ccccc3Sc3ccc(C(F)(F)F)cc32)CC1`, the Potency entry in test [1] was “inactive”.

Consider `O=S(=O)(O)c1ccc(O)cc1`, for which the Potency result in test [1] is “inactive”.

Take `CCCCNC(=O)NS(=O)(=O)c1ccc(N)cc1`: the Potency entry in test [1] was “inactive”.

`COc1cc(NS(=O)(=O)c2ccc(N)cc2)ncn1`: in test [1], the Potency entry is “inactive”.

In the case of `CNCCc1ccccn1`, the Potency result in [1] was “inactive”.

On to `O=C(Nc1cccc(C2=NCCN2)c1)Nc1cccc(C2=NCCN2)c1`, for which the Potency result in [1] is “inactive”.

Take `CC(C(=O)O)c1cccc(Oc2ccccc2)c1` (stereo not drawn): the Potency result in test [1] is “inactive”.

`CCOc1cc(OCC)c(C(=O)CCC(=O)O)cc1OCC`: the Potency result in [1] was “inactive”.

For `NS(=O)(=O)c1cc(C(=O)O)cc(N2CCCC2)c1Oc1ccccc1`, the Potency entry in test [1] is “inactive”.

Consider `CCNC(=O)NCc1cccc(Cl)c1`, for which the Potency result in test [1] was “inactive”.

`COc1cc(C(=O)NCc2ccc(OCCN(C)C)cc2)cc(OC)c1OC`: the Potency result in test [1] is “inactive”.

In the case of `CCNC(=O)/C=C/c1cccc(Br)c1`, the Potency entry in test [1] was “inactive”.

Consider `CC(C)Cc1ccc(CC(=O)O)cc1`, for which, in test [1], the Potency result was “inactive”.

`CCOC(=O)c1c(N)sc2c1CCN(Cc1ccccc1)C2`: in test [1], the Potency entry was “inactive”.

Take `Cc1cccc(C)c1NC(=O)c1ccccc1C(=O)O`: the Potency entry in [1] is “inactive”.
